# T1: variant nuclease E154G/L38G/K221G combination (P14R, D32R, I61R, E311R, E154G, L38G, K221G)
# T1 chain: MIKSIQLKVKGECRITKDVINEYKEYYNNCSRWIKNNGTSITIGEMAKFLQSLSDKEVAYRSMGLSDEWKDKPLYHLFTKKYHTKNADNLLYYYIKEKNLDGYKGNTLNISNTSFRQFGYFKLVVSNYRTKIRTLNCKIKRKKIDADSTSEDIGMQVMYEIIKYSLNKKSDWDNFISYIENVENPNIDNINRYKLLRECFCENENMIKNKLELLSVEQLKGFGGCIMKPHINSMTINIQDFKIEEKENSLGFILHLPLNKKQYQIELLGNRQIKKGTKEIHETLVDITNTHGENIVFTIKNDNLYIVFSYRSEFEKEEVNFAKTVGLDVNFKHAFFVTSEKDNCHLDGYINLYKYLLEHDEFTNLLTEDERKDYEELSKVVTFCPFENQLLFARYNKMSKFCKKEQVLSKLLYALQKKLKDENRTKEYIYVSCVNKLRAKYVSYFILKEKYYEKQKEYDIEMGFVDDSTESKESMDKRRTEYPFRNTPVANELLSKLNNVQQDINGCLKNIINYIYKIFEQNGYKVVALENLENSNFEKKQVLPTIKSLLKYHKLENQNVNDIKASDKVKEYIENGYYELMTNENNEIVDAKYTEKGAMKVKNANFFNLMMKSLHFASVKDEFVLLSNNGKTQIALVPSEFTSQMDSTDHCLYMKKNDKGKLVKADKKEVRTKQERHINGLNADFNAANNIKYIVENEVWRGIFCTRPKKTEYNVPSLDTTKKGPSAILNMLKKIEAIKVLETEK
# B1: AAVS1 crRNA ; AAVS1 target (ssRNA ; dsDNA)
# RNA: CUUGUUGUAUAUGUCCUUUUAUAGGUAUUAAACAACUGAGAAUGGUGCGUCCUAGG
# DNA 1: TGAGAATGGTGCGTCCTAGG
# DNA 2: CCTAGGACGCACCATTCTCA
# B2: EMX1 crRNA ; EMX1 target (ssRNA ; dsDNA)
# RNA: CUUGUUGUAUAUGUCCUUUUAUAGGUAUUAAACAACCCGCCGCUUCCUGAGCCAUC
# DNA 1: CCGCCGCTTCCTGAGCCATC
# DNA 2: GATGGCTCAGGAAGCGGCGG
# B3: VEGFA crRNA ; VEGFA target (ssRNA ; dsDNA)
# RNA: CUUGUUGUAUAUGUCCUUUUAUAGGUAUUAAACAACUCCAGACCACCAAUGGGCAC
# DNA 1: TCCAGACCACCAATGGGCAC
# DNA 2: GTGCCCATTGGTGGTCTGGA
# Legend:
# Conditions in all cases: tags: pcDNA3.1 expression
# [1] = biological target: T1, variant nuclease E154G/L38G/K221G …; assay: cell_activity; PAM 5'-TTTG-3'
# Method: (§1) Approximately 16 hours prior to transfection, 25,000 HEK293T cells in DMEM/10% FBS+Pen/Strep (D10 media) were plated into each well of a 96-well plate. On the day of transfection, the cells were 70-90% confluent. For each well to be transfected, a mixture of Lipofectamine 2000™ and Opti-MEM™ was prepared and incubated at room temperature for 5 minutes (Solution 1). After incubation, the Lipofectamine 2000™:Opti-MEM™ mixture was added to a separate mixture containing nuclease plasmid, RNA guide plasmid, and Opti-MEM™ (Solution 2). In the case of negative controls, the RNA guide plasmid was not included in Solution 2. Solutions 1 and 2 were mixed by pipetting up and down, then incubated at room temperature for 25 minutes. Following incubation, the Solution 1 and 2 mixture was added dropwise to each well of a 96-well plate containing the cells. Approximately 72 hours post transfection, cells were trypsinized by adding TrypLE™ to the center of each well and incubating at 37° C. for approximately 5 minutes. D10 media was then added to each well and mixed to resuspend cells. The resuspended cells were centrifuged at 500 g for 10 minutes to obtain a pellet, and the supernatant was discarded. […]
# (§2) The percentage of NGS reads containing indels (% indels) were calculated. […]
# [2] = biological target: T1, variant nuclease E154G/L38G/K221G …; assay: cell_activity; PAM 5'-ATTG-3'
# [3] = biological target: T1, variant nuclease E154G/L38G/K221G …; assay: cell_activity; PAM 5'-TTTA-3'
# Method: as §1, §2
binder,measurement,setting,value
B1,indel activity,[1],0.19 fold of WT
B2,indel editing activity,[2],0.17 fold of WT
B3,indel activity,[3],0.06 fold of WT
